Measurements reported in the supplement of paper PMC6555819.

Experiments:
Test in all cases: PBM binding z-score (relative to random genomic background probes); higher = stronger binding; sequences stand for … in GC…GCGATTGACAGCGTAGAATGAAGG
[1] = system: PPARg:RXRa DBDmut IVT, anti-RXR (DBD mutation: RXRa K156A/R161A, NR concentration 270 nM, RXRa partner concentration 90 nM)
Outline: (§1)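 Regression normalization was applied to scanned fluorescence from custom Agilent 4×180K protein-binding microarrays. Before scanning, arrays were incubated 1 h with ligand-free nuclear receptor dimers, and binding was detected with antibodies against each partner (one per run). Binding z-scores use the random background probes as reference.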

[2] = system: PPARg:RXRa IVT, anti-PPARg (NR concentration 270 nM, RXRa partner concentration 90 nM)
Outline: as §1

[3] = system: PPARg DBDmut:RXRa IVT, anti-PPARg (DBD mutation: PPARg1 K132A/R137A, NR concentration 270 nM, RXRa partner concentration 90 nM)
Outline: as §1

[4] = system: PPARg DBDmut IVT, anti-PPARg (DBD mutation: PPARg1 K132A/R137A, NR concentration 270 nM)
Outline: as §1

[5] = system: PPARg homodimer (NR concentration 180 nM)
Outline: as §1

[6] = system: PXR:RXRa (NR concentration 270 nM, RXRa partner concentration 90 nM)
Outline: as §1

[7] = system: PXR homodimer (NR concentration 270 nM)
Outline: as §1

[8] = system: RARa:RXR (NR concentration 270 nM, RXRa partner concentration 90 nM)
Outline: as §1

[9] = system: RARa homodimer (NR concentration 270 nM)
Outline: as §1

[10] = system: RARb:RXRa (NR concentration 270 nM, RXRa partner concentration 90 nM)
Outline: as §1

[11] = system: RARb homodimer (NR concentration 270 nM)
Outline: as §1

[12] = system: RARg:RXRa (NR concentration 270 nM, RXRa partner concentration 90 nM)
Outline: as §1

[13] = system: RARg homodimer (NR concentration 270 nM)
Outline: as §1

[14] = system: RXRa DBDmut IVT, anti-RXR (DBD mutation: RXRa K156A/R161A, NR concentration 90 nM)
Outline: as §1

[15] = system: RXRa homodimer (NR concentration 180 nM)
Outline: as §1

[16] = system: THRa:RXRa (NR concentration 90 nM, RXRa partner concentration 90 nM)
Outline: as §1

[17] = system: THRa homodimer (NR concentration 90 nM)
Outline: as §1

[18] = system: VDR:RXRa (NR concentration 270 nM, RXRa partner concentration 90 nM)
Outline: as §1

[19] = system: VDR homodimer (NR concentration 270 nM)
Outline: as §1

Sequence	PBM binding z-score [1]	PBM binding z-score [2]	PBM binding z-score [3]	PBM binding z-score [4]	PBM binding z-score [5]	PBM binding z-score [6]	PBM binding z-score [7]	PBM binding z-score [8]	PBM binding z-score [9]	PBM binding z-score [10]	PBM binding z-score [11]	PBM binding z-score [12]	PBM binding z-score [13]	PBM binding z-score [14]	PBM binding z-score [15]	PBM binding z-score [16]	PBM binding z-score [17]	PBM binding z-score [18]	PBM binding z-score [19]
CCGGCTAGGTCAATGGTCAGCTAAAGCAGCTCGC	3.12	2.61	-1.05	-0.801	0.684	0.817	-0.491	1.75	0.248	3.8	3.19	3.59	4.45	1.33	2.4	2.16	0.768	0.907	0.413
TCTTGTAGATCAGCGGGTTAAGAAAGCTGGCCAA	1.84	0.55	-0.631	0.232	0.0922	0.359	-0.369	0.653	-0.539	0.032	0.0505	-0.0561	-0.559	0.982	0.349	0.0519	-0.241	0.539	-0.169
TCAAGTAGGTTAGTCGGGGCATTCAGCCAACATA	4.81	4.14	0.386	1.15	1.35	0.801	0.708	0.739	0.814	0.917	0.846	0.431	0.362	1.46	0.586	1.26	0.656	2.43	0.907
CTACCAAGGTGAACAAAGTCGTTGATTACTATTC	2.31	2.45	0.74	0.992	0.58	0.262	0.0608	0.544	0.222	1.42	0.608	0.623	0.808	0.695	0.378	1.69	0.927	0.601	0.24
CCTGCTAGGTTATGGTCAGCTAATCTACAGTATG	1.28	0.468	-0.113	0.438	-0.1	-0.197	-0.354	-0.233	0.0671	1	0.748	0.34	0.636	0.299	0.0468	0.383	-0.417	–	-0.337
GCTCGGAGGACCAGGTCAGAGCTTTGTCCGTAGA	-0.0233	-0.0399	-1.45	-1.52	-0.553	0.343	-0.875	0.505	-0.985	1.35	1.34	0.802	0.461	-0.305	0.617	1.73	0.402	-0.322	-0.425
CGTCCAAAGTCAAGGTCAGTGAAAGAGACTCGAA	0.62	0.874	-0.185	-0.414	2.49	2.05	1.01	2.47	0.742	3.62	3.54	3	3.58	1.13	2.53	3.03	2.06	2.11	1.29
ATCTCTAGGTAAAGATAGTTCAATGAATGCAAAT	2.11	1.74	1.55	1.22	0.945	1.65	1.02	0.946	1.4	1.07	1.4	1.08	1.05	0.373	0.737	1.05	-0.0901	1.61	1.15
